Data taken from PubChem BioAssay AID504773 (Broad Institute, 2011).
Potency and affinity values are given separately. Active and inactive are the calls of the source.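 Rule for the calls: active = polarization signal falls with dose and the fitted half-maximal concentration is at or below ten times the sample's top valid dose; inconclusive = flat curve at 30 to 70% inhibition, or poor fit; inactive = signal rises, flat within 30%, or potency beyond limit.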

Biological target: Golgi-associated PDZ and coiled-coil motif-containing protein (Homo sapiens) (UniProt Q9HD26)
Test: potency against CAL PDZ-peptide interaction – biochemical, fluorescence polarization, Cerulean-tagged CAL PDZ, cherry-picks, dose response (AID 504773)
Settings: CAL PDZ-peptide binding, 1 h; series mostly up to 50 µM

outcome, inactive:
O=C(NNC(=O)c1c(F)cccc1F)c1sccc1-n1cccc1
Cc1nc(Cl)sc1C(=O)Nc1cc(F)cc(F)c1
O=C(NCc1ccccc1)C1CCCN(c2nc3ccsc3c(=O)s2)C1 (configuration not stated)
CCOc1ccc(N(CC(=O)N2CCN(Cc3ccccc3)CC2)S(C)(=O)=O)cc1
CCCn1cnc2c(SCCc3ccccc3)nc(N)nc21
CCc1nc(SCC(=O)c2ccccc2)c2c(=O)n(C)c(=O)n(C)c2n1
CS(=O)(=O)c1ccc(Cl)c(NC(=O)COC(=O)c2c(Cl)cccc2Cl)c1
CC1Cc2ccccc2N1C(=O)CNc1ccccc1N1CCCCC1 (configuration not stated)
O=C(NCc1ccc(Cl)cc1)C(=O)NCC1OCCN1C(=O)c1ccc(Cl)cc1 (configuration not stated)
COc1ccc(OC)c(NC(=O)c2ccc(OC3CSC3)cc2)c1
CCN1CCN(S(=O)(=O)c2ccc(OC)c3ccccc23)CC1
O=C(NCc1cccnc1)/C(=C/c1ccc(-c2cccc(C(F)(F)F)c2)o1)NC(=O)c1ccccc1
CC1CCCC(C)N1/N=C/c1ccc(N(C)C)cc1 (configuration not stated)
Cc1ccccc1S(=O)(=O)NC(=NCc1ccc(F)cc1)c1ccccc1
CC(C)CNC(=O)CC1Nc2ccccc2NC1=O (configuration not stated)
COc1ccc(NC(=O)c2ccc3c(c2)NC(=O)CO3)cc1OC
CC(=O)NC(Cc1ccccc1)C(C)=O (configuration not stated)
Cc1ccc(CN(Cc2cccnc2)C(=S)Nc2cccc(Cl)c2C)cc1
CCCOc1ccc(S(=O)(=O)Nc2ccccn2)c2ccccc12
CCCCC(CCC(=O)Nc1nccs1)C(=O)O (configuration not stated)
C/C(CC(=O)Nc1ccc(C)c(Cl)c1)=N\NC(=O)Cc1cnc(N)s1
COc1ccc(/C=N/N2CCN(c3ccccc3OC)CC2)cc1Br
CCCOc1ccc(CC(=O)N/N=C\c2ccc(F)cc2)cc1
Cc1cc(C(=O)CN2CCCC2)c(C)n1-c1ccc(Cl)cc1
C[C@H](NC(=O)c1ccccc1Cl)C(=O)NCc1cccs1
O=C(/C=C/c1cccs1)Nc1scc(-c2ccccc2)c1C(=O)O
COc1ccc(S(=O)(=O)N2CCOCC2)cc1NC(=O)CN1CCCCCC1
CN(C)c1ccc(P(=O)(OC2CCCCC2)C(O)c2cccnc2)cc1 (configuration not stated)
Cc1cc(NC(=O)CSc2nnc(-c3ccccc3)c(-c3ccccc3)n2)no1
CCC(C(=O)NN1C(=O)c2ccccc2C1=O)c1ccccc1 (configuration not stated)
CCOC(=O)NC(=O)COC(=O)CCCSc1nc2ccccc2s1
Cc1ccc(Cl)c2c(N=Nc3ccccc3)c(O)[nH]c12
Cc1cccc(CN2CCc3c([nH]c4ccccc34)C2CC(C)C)n1 (configuration not stated)
c1ccc(C2Nc3ccccc3Oc3ccccc32)cc1 (configuration not stated)
COc1ccc(C2/C(=C(/O)c3ccc(C)cc3)C(=O)C(=O)N2C)c(OC)c1 (configuration not stated)
Cc1ccc(C)c(N(CC(=O)NC(C)(C)C)C(=O)CCC(=O)Nc2nccs2)c1
O=C(NCCc1ccccc1)C1CCC(=O)N(CCCN2CCCC2=O)C1 (configuration not stated)
